# The whole screen tested about 310,000 compounds, of which about 14,000 (4.5%) showed an effect of 50% or more. Effects have a minus sign here. The sample holds strong results, similar compounds and a random draw of the others, so the mix is not that of the screen.
# Biological target: human ether-à-go-go-related gene (hERG) potassium channel (human, UniProt Q12809)
# Experiment: primary screen, population patch clamp on CHO cells stably expressing hERG; higher = less effect of the substance
# 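Also: peak tail current of the secondary pulse compared with the same well before compound.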
# human ether-à-go-go-related gene (hERG) potassium channel, sequence (Q12809 whole entry, looked up): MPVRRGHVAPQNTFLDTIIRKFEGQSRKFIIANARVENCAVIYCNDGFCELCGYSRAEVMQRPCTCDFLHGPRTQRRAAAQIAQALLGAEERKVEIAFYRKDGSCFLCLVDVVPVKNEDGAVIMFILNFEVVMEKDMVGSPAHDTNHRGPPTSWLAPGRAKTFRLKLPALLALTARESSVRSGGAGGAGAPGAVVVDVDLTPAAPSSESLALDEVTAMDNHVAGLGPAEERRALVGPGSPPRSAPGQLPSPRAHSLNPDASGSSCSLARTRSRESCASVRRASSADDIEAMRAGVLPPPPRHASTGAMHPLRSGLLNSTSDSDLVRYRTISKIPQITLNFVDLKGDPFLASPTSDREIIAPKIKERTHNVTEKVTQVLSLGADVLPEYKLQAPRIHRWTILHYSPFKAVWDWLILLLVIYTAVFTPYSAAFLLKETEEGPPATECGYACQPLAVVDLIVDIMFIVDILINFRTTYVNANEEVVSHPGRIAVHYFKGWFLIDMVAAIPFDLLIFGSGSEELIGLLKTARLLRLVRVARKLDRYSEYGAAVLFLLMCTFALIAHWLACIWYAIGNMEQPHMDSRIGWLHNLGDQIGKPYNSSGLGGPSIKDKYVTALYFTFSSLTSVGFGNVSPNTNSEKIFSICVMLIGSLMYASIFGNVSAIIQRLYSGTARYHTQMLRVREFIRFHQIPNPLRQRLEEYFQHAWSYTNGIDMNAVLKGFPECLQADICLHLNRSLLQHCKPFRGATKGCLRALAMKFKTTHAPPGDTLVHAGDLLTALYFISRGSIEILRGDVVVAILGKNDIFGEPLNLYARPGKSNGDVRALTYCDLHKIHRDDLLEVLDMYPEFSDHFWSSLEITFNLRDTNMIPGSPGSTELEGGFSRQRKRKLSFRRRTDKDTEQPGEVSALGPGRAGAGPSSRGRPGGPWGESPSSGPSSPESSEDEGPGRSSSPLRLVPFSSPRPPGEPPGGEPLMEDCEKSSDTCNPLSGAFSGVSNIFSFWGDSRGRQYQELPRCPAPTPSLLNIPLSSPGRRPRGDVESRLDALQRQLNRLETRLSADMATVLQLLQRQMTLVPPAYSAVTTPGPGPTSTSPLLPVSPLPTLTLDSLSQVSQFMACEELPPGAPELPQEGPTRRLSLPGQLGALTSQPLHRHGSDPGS
row,Compound,"hERG current change (%, negative = inhibition) at 10uM [%]"
1,CCn1c(SCC(=O)NCC(=O)Nc2ccc(F)cc2)nnc1-c1cccs1,-25.1
2,CSc1nc(NCC(C)C)c2c3c(sc2n1)CN(C)CC3,-44.2
3,CN(C)CCNC(=S)Nc1cccc(Cl)c1,-27
4,Cn1cccc1/C=C1\SC(=S)N(CC(=O)O)C1=O,1.83
5,Cc1ccc2nc(SCC(=O)Nc3cccc([N+](=O)[O-])c3)[nH]c2c1,-11.7
6,COC(=O)CS(=O)(=O)c1ccsc1C(=O)Nc1ccc(F)cc1,3.5
7,Cc1sc2nc(CN3CCCC3)nc(N3CCC(C(N)=O)CC3)c2c1C,-3.64
8,CCN1CCN(C(=O)CCc2nnc(CCCCc3ccccc3)o2)[C@@H](C)C1=O,16.5
9,CC(=O)c1c(C)oc2c1cc(NS(=O)(=O)c1ccc(C(=O)O)cc1)c1ccccc12,14.3
10,CCOc1cc(C(=O)CCC(=O)OCC(=O)Nc2ccc(C)c(S(=O)(=O)N(C)C)c2)ccc1O,-32.7
11,C/C(=N/NC(=O)c1ccn(C)n1)c1ccncc1,13.2
12,CC(C)c1cc(C(=O)NCCc2ccccc2)no1,-40.1
13,CCOC(=O)c1c(NC(=O)COC(=O)Cc2ccccc2[N+](=O)[O-])sc(C(=O)N(C)C)c1C,-68.9
14,Cc1ccc(C)c(S(=O)(=O)N2CCN(CC(=O)NC(=O)NCc3ccccc3)CC2)c1,-9.97
15,O=C(O)C(=O)O.c1ccc(COc2ccc(OCCCCN3CCCCC3)cc2)cc1,-70.5
16,CCOc1ccc(Nc2nc3c(C)cccc3cc2C#N)cc1,4.76
17,COc1ccc(C)cc1NC(=O)c1ccc2c(=O)n3c(nc2c1)CCCCC3,-42.5
18,Fc1ccc(Nc2c3c(nc4ccccc24)CCC3)cc1,-64.3
19,CN(C)CCSc1nc(N)c2c3c(sc2n1)CN(C)CC3,9.66
20,CC[C@@H](CCC=C(C)C)C(=O)N(Cc1ccccc1)c1ccccc1,3.94
21,CC(C)c1ccc(/C=C2\SC(=O)N(CC(=O)NCCCn3ccnc3)C2=O)cc1,-76.9
22,COc1ccccc1P(=O)(c1ccccc1)c1ccccc1NC(C)=O (stereo not shown),14.3
23,N#Cc1cccc(C(=O)Nc2cccc(S(=O)(=O)N3CCCC3)c2)c1,2.83
24,Cc1ccc(Nc2cnn(C34CC5CC(CC(CC(=O)O)(C5)C3)C4)c(=O)c2Cl)cc1,12
25,CCn1c(=O)c(C(=O)CN2CCCc3ccccc32)c(N)n(Cc2ccccc2)c1=O,-6.1
26,CCN(CC)c1nc2ccccc2n2cnnc12,-16.4
27,CC(=O)O[C@@]12CO[C@@H]1C[C@H](OC1OCC(O)C(O)C1O)[C@@]1(C)C(=O)[C@H](O)C3=C(C)[C@@H](OC(=O)[C@H](O)[C@@H](NC(=O)c4ccccc4)c4ccccc4)C[C@@](O)([C@@H](OC(=O)c4ccccc4)C12)C3(C)C (stereo partly shown),-7.05
28,COc1cc(/C=N/NC(=O)c2cccc(NC(=O)c3ccccc3C)c2)ccc1O,-48.4

row,Compound,"hERG current change (%, negative = inhibition) at 10uM [%]"
1,O=C(NCCc1nc2ccccc2[nH]1)/C(=C/c1ccco1)NC(=O)c1ccccc1Br,-64.9
2,COc1ccccc1C(=O)NC1CC2CCC(C1)N2Cc1ccccc1 (stereo not shown),-20.4
3,CC1(C(=O)NCCCNc2ncc(C(F)(F)F)cc2Cl)C=CCN1C(=O)c1ccccc1 (stereo not shown),-56.4
4,CN(C)/C=C/C(=O)c1ccn(S(=O)(=O)c2ccccc2)c1,23.6
5,N#C/C(=C\c1cccnc1)c1nc2ccccc2[nH]1,-10.4
6,CCC(=O)Nc1nc2ccccc2n1CCN(CC)CC,-14.1
7,CCCc1nc(SCC(=O)NCc2ccco2)c2c(=O)n(C)c(=O)n(C)c2n1,0.943
8,CCN(CC)CCCNC(=O)c1cc(-c2ccc(Cl)cc2)on1,-63.4
9,CCn1c(SCC(=O)Nc2ccc(OCc3ccccc3)cc2)nnc1-c1ccco1,-0.171
10,CC(C)(C)n1nnnc1C(c1ccc(Cl)cc1)N(Cc1cccnc1)Cc1ccco1 (stereo not shown),-14.7
11,Cc1c(C)n(CCCN(C)C)c2ncnc(NCc3ccccc3)c12,-13.9
12,CCOc1cc(C2Nc3ccccc3C(=O)N2c2ccccc2)ccc1O (stereo not shown),4.38
13,CC1CCCCN1CC(O)COCCC12CC3CC(CC(C3)C1)C2.Cl (stereo not shown),-63.6
14,COc1ccc(-n2cccc2C=O)cc1,16.7
15,CSc1nc(NCc2ccco2)c2c3c(sc2n1)CN(C)CC3,-75
16,O=C(NC1CC(=O)N(c2ccccc2)C1)C(=O)c1c[nH]c2ccccc12 (stereo not shown),-11.1
17,CC1=CC(C)(C)N(C(=O)CSc2nnc(N)s2)c2cc(C)c(C)cc21,-6
18,COc1ccc(C(C)=O)cc1Cn1nc(C)c([N+](=O)[O-])c1C,18.5
19,COc1nc(-c2ccccc2)ccc1-c1noc(-c2cccnc2)n1,5.15
20,NC(=O)C1(N2CCCCC2)CCN(C(=O)CSc2nc3ccccc3o2)CC1,-4.85
21,O=c1sc2ccccc2c(N2CCCC2)c1[N+](=O)[O-],6.33
22,CCCCc1cn(C[C@H]2CC[C@@H]([C@@H]3CC[C@H](Cn4cc(CCCC)nn4)O3)O2)nn1,-54.9
23,Clc1c(-c2nnc3n2CCCCC3)sc2ccccc12,-13.9
24,COc1ccc(CN2CCC(n3nccc3NC(=O)C3CC3)CC2)cc1O,-58.8
25,Cc1ccccc1NC(=O)CN1CCN(Cc2ccccc2)CC1,-36.1
26,COc1cccc(CNC(=O)c2ccc(CS(=O)(=O)Cc3ccc(C)cc3)o2)c1,-12.8
27,CN(C)CCn1c2c(c(SCC(=O)Nc3cccc(C(F)(F)F)c3)nc1=O)CCCC2,-68.8

# — publication PMC4336329 (PLoS ONE, 2015)
